# Measurements published in article PMC5540273 (PLoS ONE, 2017).
# “And” between values parts separate entries of the source, which are not always exact repeats. Identical values can stand only once. Like-named read-outs stand apart in the source and are kept apart here.
# Columns and labels:
# [1] = test system: T1, YSK4
# T1 construct: gene MAP3K19
# [2] = test system: T2, p38-alpha
# T2 construct: gene MAPK14
# [3] = test system: AAK1; details: concentration: 1 μM, replicates: in singlicate; n = 1
# [4] = test system: ABL1-nonphosphorylated; details: concentration: 1 μM, replicates: in singlicate, n = 1
# [5] = test system: ABL1-phosphorylated; details: concentration: 1 μM, replicates: in singlicate, n = 1
# [6] = test system: TSSK3
# [7] = test system: TXK
# [8] = test system: ZAK
# [9] = test system: T3, p38-beta
# T3 construct: gene MAPK11
# [10] = test system: WNK4
# [11] = test system: T4, YANK1
# T4 construct: gene STK32A
# [12] = test system: TNNI3K
# [13] = test system: TNIK
# [14] = test system: T5, TRKC
# T5 construct: gene NTRK3
# [15] = test system: T6, VPS34
# T6 construct: gene PIK3C3
# [16] = test system: ULK2
# [17] = test system: TYK2(JH2domain-pseudokinase)
# 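Wherever %Inh is given: KINOMEscan kinase panel screen.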
# 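Wherever Kd is given: kd values determined as follow-up on hits from a single-replicate KINOMEscan panel screen.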
structure (smiles),measurement,setting,value
COc1ccc(-c2nc3n(c2-c2ccncc2)CCC3)cc1 [SKF-104493],Kd,[1],> 10000 nM
same,Kd,[2],220 nM and 130 nM
same,%Inh,[3],0%
same,%Inh,[4]; 1 µM,51% and 2%
same,%Inh,[5]; 1 µM,20% and 0%
CC(C)(C)OC(=O)NC1CCCN(c2cc(-c3ccc4c(N)n[nH]c4c3)nc(N)n2)C1 (stereo not shown) [GSK2286096],Kd,[6],> 10000 nM
same,%Inh,[3],60%
same,%Inh,[4],0%
same,%Inh,[5],0%
CS(=O)(=O)CCNCc1nc(-c2ccc3ncnc(Nc4ccc(OCc5cccc(F)c5)c(Cl)c4)c3c2)cs1.Cl [GW583340],Kd,[7],> 10000 nM
same,Kd,[8],> 10000 nM
same,%Inh,[3],19%
same,%Inh,[4],0%
same,%Inh,[5],0%
CSc1ccc(NC2=C(c3ccccc3Cl)C(=O)NC2=O)cc1 [SB-342411],%Inh,[3],24%
same,%Inh,[4],0%
same,%Inh,[5],0%
Cc1ccc(O)cc1Nc1cc(C(F)(F)F)nc2ccc(-c3ccncc3)cc12 [GW630823],%Inh,[3],0%
same,%Inh,[4],21%
same,%Inh,[5],7%
COc1cc2c(Nc3cccc(NC(=O)c4ccccc4)c3)ncnc2cc1OCCCN1CCOCC1 [GSK223810],Kd,[2],440 nM
same,Kd,[9],100 nM
same,%Inh,[3],45%
same,%Inh,[4],41%
same,%Inh,[5],0%
COc1ccc(Nc2nccc(N3CCC(NC(=O)Nc4ccc5c(c4)OCO5)C3)n2)cc1 (stereo not shown) [GSK1379745],%Inh,[3],3%
same,%Inh,[4],0%
same,%Inh,[5],0%
COc1ccc(NC(=O)c2ccc(-c3cc(-c4nnc(C)o4)ccc3C)cc2)cc1 [GW595885],Kd,[2],180 nM
same,%Inh,[3],0%
same,%Inh,[4],0%
same,%Inh,[5],0%
Nc1nc(-c2ccccn2)c(-c2ccnc3ccccc23)s1 [GW548057],Kd,[10],> 10000 nM
same,%Inh,[3],1%
same,%Inh,[4],28%
same,%Inh,[5],26%
COC(=O)c1cccc(NC(=O)NCCNc2ccnc(Nc3ccc(F)cc3)n2)c1 [GSK1379883],%Inh,[3],3%
same,%Inh,[4],0%
same,%Inh,[5],0%
C[C@H]1CC[C@@H](C(=O)Nc2ccccc2)CN1c1cc(-c2ccc3c(N)n[nH]c3c2)nc(N)n1 [GSK2283293],%Inh,[3],23%
same,%Inh,[4],0%
same,%Inh,[5],8%
CS(=O)(=O)CCNCc1ccc(-c2ccc3ncnc(Nc4ccc(OCc5ccccc5)c(Cl)c4)c3c2)o1.Cl [GW574783],%Inh,[3],13%
same,%Inh,[4],0%
same,%Inh,[5],0%
FC(F)(F)c1ccc(-c2cc(-c3c[nH]nc3-c3ccccn3)ccn2)cc1 [GW599550],Kd,[11],> 10000 nM
same,%Inh,[3],24%
same,%Inh,[4],17%
same,%Inh,[5],21%
FC(F)(F)c1cc(Nc2nccc(-c3c(-c4ccc(Cl)cc4)nn4ncccc34)n2)ccc1Cl [GW829351],%Inh,[3],4%
same,%Inh,[4],42%
same,%Inh,[5],0%
Nc1nc(-c2ccc3c(N)n[nH]c3c2)cc(N2CCC[C@@H](C(=O)Nc3ccccc3)C2)n1.O=C(O)C(F)(F)F.O=C(O)C(F)(F)F [GSK2288359],%Inh,[3],38%
same,%Inh,[4],0%
same,%Inh,[5],0%
COc1ccc(Nc2nccc(N3CCC(NC(=O)c4cccc(NC(C)=O)c4)C3)n2)cc1 (stereo not shown) [GSK1379732],Kd,[10],> 10000 nM
same,%Inh,[3],17%
same,%Inh,[4],0%
same,%Inh,[5],0%
CCc1nc(-c2cccc(N(C)S(=O)(=O)c3ccccc3)c2)c(-c2ccnc(Nc3ccc(N4CCN(C(C)=O)CC4)nc3)n2)s1 [GSK1645895],Kd,[8],220 nM
same,%Inh,[3],26%
same,%Inh,[4],28%
same,%Inh,[5],7%
O=C(Nc1ccccc1)Nc1ccc(Oc2ccc3nccn3n2)cc1,Kd,[12],> 10000 nM
same,%Inh,[3],0%
same,%Inh,[4],66%
same,%Inh,[5],18%
Clc1ccc(-c2cc(-c3c[nH]nc3-c3ccccn3)ccn2)cc1 [GW681251],Kd,[13],390 nM
same,Kd,[14],> 10000 nM
same,%Inh,[3],2%
same,%Inh,[4],0%
same,%Inh,[5],0%
CSc1nn2c(=O)cc(N3CCOCC3)nc2n1Cc1cccc(Cl)c1Cl [GSK2347225],Kd,[15],0.72 nM
same,%Inh,[3],7%
same,%Inh,[4],0%
same,%Inh,[5],0%
Fc1ccc(Nc2nccc(-c3c(-c4ccc(Cl)cc4)nn4ncccc34)n2)cc1F [GW829058],Kd,[13],> 10000 nM
same,Kd,[16],> 10000 nM
same,%Inh,[3],0%
same,%Inh,[4],0%
same,%Inh,[5],17%
COc1ccc(-c2oc3ncnc(N)c3c2-c2ccc(OC)cc2)cc1 [SB-589132],Kd,[17],1600 nM
same,%Inh,[3],6%
same,%Inh,[4],21%
same,%Inh,[5],10%
O=c1cc(N2CCOCC2)nc2n(Cc3cccc(Cl)c3)ccn12 [GSK2296823],Kd,[15],35 nM
same,%Inh,[3],0%
same,%Inh,[4],0%
same,%Inh,[5],7%
CN1CCC(n2cnc(-c3ccc(F)cc3)c2-c2ccnc(NC3CCNCC3)n2)CC1 [SB-229482],Kd,[2],220 nM
same,%Inh,[3],7%
same,%Inh,[4],44%
same,%Inh,[5],0%
CN1c2ccc(-c3ccc(C(=O)NCCO)cc3)cc2-c2[nH]ncc2S1(=O)=O,Kd,[17],130 nM
same,%Inh,[3],54%
same,%Inh,[4],33%
same,%Inh,[5],15%
Cc1cccc(-c2nc(Nc3ccc4[nH]nnc4c3)c3ccccc3n2)n1 [GW867587],%Inh,[3],0%
same,%Inh,[4],78%
same,%Inh,[5],47%
Cl.c1ccc(Cn2ncc3cc(Nc4ncnc5ccccc45)ccc32)cc1 [GW273749],%Inh,[3],30%
same,%Inh,[4],38%
same,%Inh,[5],17%
N#Cc1ccc(Oc2ccc(Nc3ncnc4cc[nH]c34)cc2Cl)cc1,%Inh,[3],14%
same,%Inh,[4],51%
same,%Inh,[5],6%
CCc1nc(-c2cccc(C)c2)c(-c2ccnc(NC(=O)c3ccccc3)c2)s1,%Inh,[3],2%
same,%Inh,[4],24%
same,%Inh,[5],0%
Nc1nc(-c2ccc3c(N)n[nH]c3c2)cc(N2CCCCC2)n1 [GSK2228768],%Inh,[3],53%
same,%Inh,[4],0%
same,%Inh,[5],0%
Cl.O=S(=O)(c1cccc(F)c1)c1ccc(Nc2ncnc3cc(Br)sc23)cc1Cl [GSK306886],%Inh,[3],16%
same,%Inh,[4],0%
same,%Inh,[5],0%
COC(=O)c1c(-c2ccccc2)c2cc(Cl)ccc2c(=O)n1Cc1ccc(S(C)(=O)=O)cc1,%Inh,[3],18%
same,%Inh,[4],40%
same,%Inh,[5],0%
Clc1cccc(-c2nc(Nc3ccncc3)c3ccccc3n2)c1 [GW873004],%Inh,[3],0%
same,%Inh,[4],51%
same,%Inh,[5],14%
Cn1ccc2ncnc(Nc3ccc(Oc4cccc(Cl)c4)c(Cl)c3)c21,%Inh,[3],27%
same,%Inh,[4],45%
same,%Inh,[5],15%
Fc1ccc(-c2ncn(CCCNCc3ccccc3)c2-c2ccncc2)cc1,%Inh,[3],16%
same,%Inh,[4],25%
same,%Inh,[5],15%
c1ccc(-c2ccc3c(-c4ccnc(Nc5ccc6c(c5)OCCO6)n4)cnn3n2)cc1 [GW818941],%Inh,[3],0%
same,%Inh,[4],0%
same,%Inh,[5],0%
Cn1ccc2ncnc(Oc3ccc(NC(=O)Nc4cccnc4)c(Cl)c3)c21,%Inh,[3],19%
same,%Inh,[4],23%
same,%Inh,[5],0%
COc1ccc(NC(=O)Nc2ccc(C)c(-c3ccc(C(=O)Nc4ccncc4)cc3)c2)cc1 [GSK1398475],%Inh,[3],2%
same,%Inh,[4],0%
same,%Inh,[5],2%
Fc1cccc(COc2ccc(Nc3ncnc4cc[nH]c34)cc2Cl)c1,%Inh,[3],4%
same,%Inh,[4],19%
same,%Inh,[5],21%
Clc1cc(Nc2ncnc3cc[nH]c23)ccc1OCc1ccccn1,%Inh,[3],7%
same,%Inh,[4],48%
same,%Inh,[5],0%
Nc1nccc2scc(-c3ccc4c(c3)CCN4C(=O)Cc3cc(F)ccc3F)c12 [GSK2587663],%Inh,[3],0%
same,%Inh,[4],0%
same,%Inh,[5],0%
O=C(c1ccc(-c2cc(-c3c[nH]nc3-c3ccccn3)ccn2)cc1)N1CCCC1 [GW792479],%Inh,[3],12%
same,%Inh,[4],74%
same,%Inh,[5],59%
OCCOCCn1ccc2ncnc(Nc3ccc(Oc4cccc(Cl)c4)c(Cl)c3)c21,%Inh,[3],0%
same,%Inh,[4],24%
same,%Inh,[5],0%
COc1cc2ncnc(Nc3ccc(OCc4ccccc4Br)c(Cl)c3)c2cc1OC.Cl [GI261590],%Inh,[3],15%
same,%Inh,[4],0%
same,%Inh,[5],0%
Cc1ccc(C)c(NC(=O)NCCNc2ccnc(Nc3ccc(F)cc3)n2)c1 [GSK1379878],%Inh,[3],63%
same,%Inh,[4],0%
same,%Inh,[5],0%
Fc1cccc(COc2ccc(Nc3ncnc4nn5ccccc5c34)cc2Cl)c1 [GW689066],%Inh,[3],0%
same,%Inh,[4],0%
same,%Inh,[5],0%
CNc1nccc(-c2c(-c3ccc(F)cc3)ncn2CCCN2CCOCC2)n1 [SB-222516],%Inh,[3],0%
same,%Inh,[4],23%
same,%Inh,[5],0%
Cl.c1ccc(Cn2ccc3cc(Nc4ncnc5ccccc45)ccc32)cc1 [GW275568],%Inh,[3],17%
same,%Inh,[4],0%
same,%Inh,[5],30%
CCn1c(-c2ccncc2)nc2cnccc21 [SB-735216],%Inh,[3],0%
same,%Inh,[4],26%
same,%Inh,[5],0%
FC(F)(F)c1ccc(-c2nn3ncccc3c2-c2ccnc(Nc3cccc(C(F)(F)F)c3)n2)cc1 [GW828205],%Inh,[3],1%
same,%Inh,[4],47%
same,%Inh,[5],30%
CC(C)(C)c1ccc(-n2cnc3c(N)ncnc32)cc1 [SKF-97263],%Inh,[3],1%
same,%Inh,[4],0%
same,%Inh,[5],0%
Cl.Cn1ccc(-c2cccc(Nc3ccnc4cc(-c5nccs5)ccc34)c2)n1 [GW525701],%Inh,[3],50%
same,%Inh,[4],0%
same,%Inh,[5],1%
O=C(Nc1ccccc1F)NC1CCN(c2ccnc(Nc3ccc(F)cc3)n2)C1 (stereo not shown) [GSK1379722],%Inh,[3],0%
same,%Inh,[4],0%
same,%Inh,[5],0%
Cc1ccc(NC(=O)c2cccc(C#N)c2)cc1-c1ccc(C(=O)Nc2ccncc2)cc1 [GSK1398463],%Inh,[3],73%
same,%Inh,[4],50%
same,%Inh,[5],10%
Cc1cc(N2CCC(NS(=O)(=O)c3ccc(F)cc3)CC2)nc(Nc2cccc(C#N)c2)n1.O=C(O)C(F)(F)F [GSK1653537],%Inh,[3],9%
same,%Inh,[4],0%
same,%Inh,[5],0%
Cn1cc(-c2ccc3c(c2)CCN3C(=O)Cc2cccc(C(F)(F)F)c2)c2c(N)ncnc21 [GSK2606414],%Inh,[3],0%
same,%Inh,[4],0%
same,%Inh,[5],0%
O=C(CCO)NCCn1ccc2ncnc(Nc3ccc(Oc4cccc(C(F)(F)F)c4)c(Cl)c3)c21,%Inh,[3],0%
same,%Inh,[4],24%
same,%Inh,[5],12%
Fc1cccc(COc2ccc(Nc3ncnc4sc(-c5ccc[nH]5)cc34)cc2Cl)c1 [GW707818],%Inh,[3],0%
same,%Inh,[4],0%
same,%Inh,[5],0%
